# Screening data from PubChem BioAssay.
# GLS inh: inhibitors of human glutaminase (GLS); O94925; GLS enzymatic activity, qHTS titration; Potency, µM (top dose mostly 45.5 µM), for the others: top-dose activity change, negative = inhibition, hits mostly inhibitors; hit rate 0.21% among 410,000; AID 624170; also: % is scaled to controls: 0 for no effect and ±100 for the full control effect
#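 Compounds were pin-transferred onto hKGA, after which L-glutamine (1 mM solution) and a detection mix of glutamate oxidase, HRP and Amplex Red were added. Initial and 30 min RT fluorescence reads were collected.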
# HP1b binding inh: HP1-beta chromodomain-methylated histone interaction inhibition; P83916; AlphaScreen HP1-beta / biotin-H3K9me3 peptide binding; Potency, µM (top dose mostly 114 µM), for the others: top-dose activity change, negative = inhibition, most hits filed as inhibitors; hit rate 0.56% among 390,000; AID 540317; also: nearly all actives have a fitted effect of over 70% in size
# Target sequence (P83916 whole entry, looked up): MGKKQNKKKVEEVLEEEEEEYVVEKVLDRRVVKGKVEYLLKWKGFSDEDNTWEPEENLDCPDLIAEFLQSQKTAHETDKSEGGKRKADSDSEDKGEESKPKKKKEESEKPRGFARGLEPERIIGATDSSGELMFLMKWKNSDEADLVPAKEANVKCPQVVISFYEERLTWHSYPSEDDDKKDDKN
#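 HP1-beta protein (50 nM final) preincubated 30 min at room temperature with biotinylated H3(1-18)K9me3 peptide (50 nM) in PBS pH 7.4, 0.01% Tween-20, then compound added for 30 min. AlphaScreen streptavidin donor/nickel chelate acceptor beads (10 ug/mL final), 30 min dark, luminescence read.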
# BAZ2B inh: BAZ2B (human) inhibition. Potency, µM (series often up to 114 µM), for the others: at the top dose activity change, negative = inhibition, most hits filed as inhibitors. Q9UIF8. hit rate 4.4% among 360,000. AlphaScreen BAZ2B-H3K14Ac peptide displacement; also: % is scaled to controls: 0 for no effect and ±100 for the full control effect; nearly all actives have a fitted effect of over 60% in size
#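 Compounds, titrated to a top concentration of 110 uM, were incubated 30 min at room temperature with preformed BAZ2B/acetyl-K14 H3 peptide complex (50 nM each). Proximity signal was measured by AlphaScreen after 20 min with beads.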
# JMJD2A Tudor: inhibitors of human JMJD2A Tudor domain; O75164; AlphaScreen JMJD2A-Tudor / H3K4me3 peptide binding; Potency, µM (series often up to 114 µM), without a hit: top-dose activity change, negative = inhibition, most hits filed as inhibitors; hit rate 4.4% among 390,000; AID 504339; also: % is scaled to controls: 0 for no effect and ±100 for the full control effect; nearly all actives have a fitted effect of over 50% in size
# G9a inh: inhibitors of human histone lysine methyltransferase G9a. Q96KQ7. hit rate 8.8% among 350,000. AID 504332. G9a H3K9 monomethylation, AlphaScreen, 2 h. Potency, µM (highest dose often 102 µM), for inactives: at the top dose activity, negative = inhibition, most hits filed as inhibitors; also: % is scaled to controls: 0 for no effect and ±100 for the full control effect; nearly all actives have a fitted effect of over 75% in size
# Target sequence (Q96KQ7 913-1193 limits assumed): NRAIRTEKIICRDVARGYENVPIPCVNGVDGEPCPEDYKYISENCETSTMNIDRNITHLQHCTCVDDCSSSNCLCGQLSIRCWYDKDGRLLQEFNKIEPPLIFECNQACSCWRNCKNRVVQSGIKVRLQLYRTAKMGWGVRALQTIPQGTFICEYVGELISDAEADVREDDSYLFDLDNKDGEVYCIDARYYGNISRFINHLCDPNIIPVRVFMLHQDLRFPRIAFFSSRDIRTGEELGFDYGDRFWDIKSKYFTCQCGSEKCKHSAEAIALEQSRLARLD
#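 Enzyme 20 nM + cpd, 15 min RT; add b-H3K9 pep 500 nM / SAM 20 uM; 2 h RT; anti-H3K9me1 Ab 0.5 ug/mL + SA donor / anti-rabbit acceptor beads 20 ug/mL each, 10 min; AlphaScreen read.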
# * hit, by the source's call; ? = inconclusive; · = no result shown; ! = not confirmed by another sample; [ ] = remark or other dose. Most compounds without a hit are left out; they make up all but 10% or so of the library. Calls follow the shape of the dose curve; as a rule, active = well fitted curve in the direction sought with a large enough effect; inconclusive = small, poorly fitted or top-dose-only effect, or another doubt; inactive = no such curve, though single readings can be large; an effect the other way counts as inactive or inconclusive. Potency is read from the fitted curve at half-maximal effect.
SMILES,GLS inh,HP1b binding inh,BAZ2B inh,JMJD2A Tudor,G9a inh
Cc1cc(NC(=O)c2cc(-c3ccncc3)nc3c(C)cccc23)no1,1%,-13%,-17%,-8%[57.1 µM],-3%[12.7 µM]
CCOc1ccc(/C=C/C(=O)Nc2ccc(N3CCOCC3)cc2)cc1,?,-9%,-3%,25µM*,·
COCc1c(C(=O)NCc2ccccc2CN2CCCC2)oc2ccccc12,1%,39%,0%,-14%,23%[12.7 µM]
Cc1sc2ncnc(SCC(=O)N3c4ccccc4Sc4ccc(Cl)cc43)c2c1C,2%,22%,2%,-17%[57.1 µM],8%
COCCNC(=O)c1sc2ncn(CC(=O)Nc3ccc(C)c(Cl)c3)c(=O)c2c1C,3%,28%,2%,-9%,11%
CC(=O)NCCc1c(Cc2ccccc2)[nH]c2ccccc12,·,·,·,·,19%[59 µM]
CCCCOc1ccc(-c2n[nH]c(=S)n2Cc2ccccc2)cc1,-27%,2%,-1%,-22%,20µM*
Cc1ccc(OCC(=O)NC2=NCCS2)cc1,11%,?,-6%,-17%,·
COc1ccc(Cn2c(CCC(=O)Nc3ccc(C)cc3)nc3cccnc32)cc1,3%,8%,-12%,79µM*!,1%[59 µM]
O=C(Cc1c[nH]c2ccccc12)N1CCN(S(=O)(=O)c2ccc(Cl)cc2)CC1,0%,-5%,-8%,-27%,14µM*
O=C(NCCN1CCCCC1)Nc1ccccc1,-2%,10%,-4%,-10%,19%[59 µM]
C=CCNCCCCOc1ccc(C)cc1[N+](=O)[O-],-11%,18µM*,56µM*,7.9µM*,13µM*
COC(=O)CSc1ccc2nnc(-c3ccc(F)cc3)n2n1,1%,23%,-2%,7%,79µM*
CN(C)c1ccc(/C=N/NC(=O)c2cccc(N3CCCC3=O)c2)cc1,12%,34%,?,-1%,8%[12.7 µM]
Cc1ccc(C)n1Cc1ccc(C(=O)O)cc1,7.1µM*,?,16µM*,0.79µM*,8.9µM*
Cc1ccc(N=Nc2c(C)[nH]n(C(N)=S)c2=O)cc1,1%,22%,0%,-31%,11%
Cn1c(SCc2nc3ccccc3s2)nnc1-c1cccs1,2%,3%,4%,-33%,45µM*
COc1cc(/C=N/NC(=O)C(C)Nc2n[nH]c(=O)[nH]c2=O)cc(OC)c1O (centres undefined),3%,-14%,-6%,-15%,35µM*
CCCc1nnc(NC(=O)CCC(=O)N2CCN(CCn3c(C)ccc3C)CC2)s1,-21%,14%,-10%,-3%,71µM*
COc1cccc(-n2c(Cn3nc(C(F)(F)F)cc3C)n[nH]c2=S)c1,-7%,34%,-16%,56µM*,8.9µM*
COc1cccc(C(=O)N/N=C(\CC(C)C)c2ccccc2)c1,-1%,40%,3%,-5%,6%[59 µM]
CC(=O)Nc1ccc(S(=O)(=O)NNC(=S)NCC2CCCO2)cc1 (centres undefined),17%,17%,-27%,?,32µM*
Oc1cc2c(cc1C(c1ccc(Cl)c(Cl)c1)N1CCCC1)OCO2 (centres undefined),-1%,20µM*,35µM*,10µM*,1.4µM*
Cc1c(C(=O)NCc2cccnc2)oc2ccc(S(=O)(=O)N3CCCCC3)cc12,-5%,15%,-2%,-11%,-9%[59 µM]
O=C(Cn1cnc2cc([N+](=O)[O-])ccc2c1=O)NCCc1ccc(F)cc1,11%,32%,-18%,-24%,9%
SMILES,GLS inh,HP1b binding inh,BAZ2B inh,JMJD2A Tudor,G9a inh
N=C(N=C(N)N)N1CCOCC1,9%,23%,12%,-15%,18%[12.7 µM]
CCCCNc1nc(NC)nc(Cl)c1SC,-3%,44%,-17%,-5%,1%
CCCn1c(=O)c2c(nc(Br)n2CCC)n(C)c1=O,14%,31%,-14%,-6%,-4%
CCOc1cc(C(=O)OCC(=O)c2c(N)n(C)c(=O)n(C)c2=O)cc(OCC)c1OCC,0%,11%,7%,-9%,-7%[59 µM]
CCN(CCNCC(O)COCc1ccc(Cl)cc1)c1cccc(C)c1 (centres undefined),?,40µM*,20µM*,0.89µM*,7.9µM*
Cn1c(=O)c2c(nc(CN3CCN(C(=O)c4ccco4)CC3)n2Cc2ccc(F)cc2)n(C)c1=O,3%,4%,3%,-3%,?
CN(C(=S)NC1=CCS(=O)(=O)C1)C1CCCCC1,17%,32%,0%,-5%,10µM*
Cc1onc(-c2ccccc2)c1C(=O)Nc1ccc2c(c1)OCO2,18%,29%,4%,-18%,-9%[59 µM]
CC1=C(C(=O)Nc2ccc(C)cc2C)C(c2ccc(Cl)cc2)n2nc(C(=O)OC(C)C)nc2N1 (centres undefined),5%,10%,-14%,-7%,45µM*
COc1cccc(N2CCN(c3ncnc4c3[nH]c3ccc(F)cc34)CC2C)c1 (centres undefined),11%,?,?,?,18µM*
Oc1ccc(/C=N/NC(=S)Nc2cccnc2)cc1O,5µM*,?,?,-32%,?
CC(NC(=O)c1cccc(Nc2nc3ccccc3n3nnnc23)c1)c1ccccc1 (centres undefined),-7%,35%,24%,-16%,-1%[59 µM]
Cc1coc2cc3oc(=O)c(CC(=O)NCc4ccc(F)cc4)c(C)c3cc12,7%,40%,-15%,-6%,9%[59 µM]
CCC1(c2ccccc2)NC(=O)N(CC(=O)NNC(=O)c2ccc(F)cc2)C1=O (centres undefined),12%,32%,7%,-14%,6.3µM*
O=C1OC2(CCCCC2)OC(=O)C1=CNc1nccs1,34%,32%,-22%,-12%,50µM*
CN(CC(=O)Nc1c(Cl)cccc1Cl)C(=O)C1CCN(C(=O)Nc2ccccc2)CC1,-1%,27%,-5%,1%,14%[0.501 µM]
CC(C)n1c(O)c(N=NC(=O)C2COc3ccccc3O2)c2ccccc21 (centres undefined),0%,-22%,?,?,35µM*
CC[n+]1c(/C=C(\C)OC)sc2ccccc21,-8%,41%,56µM*,?,?
CCN1CCN(c2ncnc3c2c(-c2ccccc2)cn3-c2ccc(F)cc2)CC1,0%,27%,?,40µM*,?
Cc1ccc(C)c(NC(=S)NNc2ccc(F)cc2F)c1,-22%,?,20µM*,32µM*,45µM*
Cc1cc(OCC(=O)N(C)Cc2ccccc2)ccc1Cl,0%,46%,11%,17%,?
CCOC(=O)c1[nH]c(C)c(CCC(=O)Nc2ccc(N(CC)CC)cc2C)c1C,14%,1%[57 µM],-18%,-28%,14µM*
O=C(Cc1cccc(NC(=O)C2CCCN(C(=O)C3CCCCC3)C2)c1)Nc1cccc(C(=O)N2CCCCC2)c1 (centres undefined),-3%,39%,·,-7%,·
COc1cc(CN2CCCN(C)CC2)cc([N+](=O)[O-])c1O,-10%,?,?,0.89µM*,·
